Several values for one entry are separate records, joined by “and”; a condition that tells them apart may be missing. Identical values can stand only once. The whole screen tested about 5,500 compounds, of which about 2,000 (36%) were called active. Inconclusive results (about 18%) are left out. Cut-off read from the data, not from the text of the source: active = normalized growth mostly below about 0.91 (no sharp cut-off); inconclusive = no clear call, values can overlap the other calls; inactive = mostly above about 0.92. This is one part of the list.
Assay: chemical genetic growth profiling, strain panel (AID 1159580);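 note: tested at 20 µM; growth read once vehicle control cultures reached saturation at 30 °C; 1 = growth at the plate median or of vehicle wells; lower values mean less growth of the strain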
Settings: S. cerevisiae deletion strains, growth OD

Measured: normalized growth

CCCc1cc(=O)[nH]c(=S)[nH]1
inactive: locus YAL013W, strain DEP1, hits give low values 1.02 | locus YAL021C, strain ccr4, hits give low values 1.02 | locus YAL026C, strain drs2, hits give low values 1.03 | locus YAL030W, strain snc1, hits give low values 1.02 | locus YBL061C, strain skt5, hits give low values 1.03 | locus YBR009C, strain hhf1, hits give low values 1.02 | locus YBR021W, strain FUR4, hits give low values 0.987 | locus YBR023C, strain chs3, hits give low values 1.02 | locus YBR171W, strain sec66, hits give low values 1.04 | locus YBR229C, strain ROT2, hits give low values 1 | locus YBR231C, strain swc5, hits give low values 1 | locus YBR279W, strain paf1, hits give low values 0.988 | locus YCL011C, strain gbp2, hits give low values 1.01 | locus YCL016C, strain dcc1, hits give low values 1.01 | locus YCL029C, strain bik1, hits give low values 0.994 | locus YCL069W, strain vba3, hits give low values 1.02 | locus YCR088W, strain abp1, hits give low values 1.01 | locus YDL005C, strain med2, hits give low values 1.03 | locus YDL035C, strain GPR1, hits give low values 1.01 | locus YDL040C, strain nat1, hits give low values 1.01 | locus YDL074C, strain BRE1, hits give low values 1.03 | locus YDL101C, strain DUN1, hits give low values 1.01 | locus YDL134C, strain PPH21, hits give low values 1.01 | locus YDL185W, strain tfp1, hits give low values 1.02 | locus YDL192W, strain arf1, hits give low values 1 | locus YDR001C, strain nth1, hits give low values 1.01 | locus YDR069C, strain doa4, hits give low values 1.01 | locus YDR101C, strain arx1, hits give low values 0.985 | locus YDR137W, strain rgp1, hits give low values 1.02 | locus YDR150W, strain NUM1, hits give low values 1.01 | locus YDR159W, strain sac3, hits give low values 0.995 | locus YDR162C, strain NBP2, hits give low values 1.02 | locus YDR195W, strain ref2 0.999 | locus YDR297W, strain sur2, hits give low values 1.01 | locus YDR318W, strain mcm21, hits give low values 0.985 | locus YDR334W, strain swr1, hits give low values 1.03 | locus YDR335W, strain msn5, hits give low values 1.01 | locus YDR388W, hits give low values 0.989 | locus YDR392W, strain spt3, hits give low values 0.997 | locus YDR502C, strain sam2, hits give low values 0.989 | locus YEL003W, strain gim4, hits give low values 1.01 | locus YEL037C, strain rad23, hits give low values 1.03 | locus YEL061C, strain CIN8 (second series), hits give low values 1.03 | locus YEL061C, strain CIN8, hits give low values 1.01 | locus YER015W, strain faa2, hits give low values 1.01 | locus YER016W, strain bim1, hits give low values 1 | locus YER110C, hits give low values 0.991 | locus YER111C, strain swi4, hits give low values 1 | locus YER155C, strain BEM2 (second series), hits give low values 1.04 | locus YER155C, strain BEM2, hits give low values 1.01 | locus YER167W, strain BCK2, hits give low values 1.01 | locus YFR010W, strain ubp6, hits give low values 1.02 | locus YGL078C, strain dbp3, hits give low values 0.996 | locus YGL086W, strain mad1, hits give low values 0.987 | locus YGL167C, strain pmr1, hits give low values 1.02 | locus YGL173C, strain kem1, hits give low values 1.04 | locus YGL227W, strain vid30, hits give low values 1.03 | locus YGL240W, strain doc1, hits give low values 1 | locus YGL248W, strain PDE1, hits give low values 1.01 | locus YGL253W, strain hxk2, hits give low values 0.995 | locus YGR078C, strain PAC10, hits give low values 1 | locus YGR135W, strain pre9, hits give low values 0.994 | locus YGR229C, strain SMI1, hits give low values 1.02 | locus YGR252W, strain gcn5, hits give low values 0.901 | locus YHR013C, strain ard1, hits give low values 1.09 | locus YHR027C, strain rpn1, hits give low values 1.01 | locus YHR030C, strain SLT2, hits give low values 1.02 | locus YHR079C, strain IRE1 (second series), hits give low values 0.983 | locus YHR079C, strain IRE1, hits give low values 1.03 | locus YHR094C, strain hxt1, hits give low values 0.993 | locus YHR129C, strain ARP1, hits give low values 1.02 | locus YHR142W, strain chs7, hits give low values 1.05 | locus YHR200W, strain rpn10, hits give low values 1.01 | locus YIL066C, strain RNR3, hits give low values 1 | locus YIL073C, strain SPO22, hits give low values 0.955 | locus YIL125W, strain kgd1, hits give low values 1 | locus YIR030C, strain dcg1, hits give low values 0.998 | locus YJL092W, strain hpr5, hits give low values 1.02 | locus YJL095W, strain BCK1 (second series), hits give low values 1.02 | locus YJL095W, strain BCK1, hits give low values 1.01 and 0.999 | locus YJL115W, strain asf1, hits give low values 1.02 | locus YJL129C, strain trk1, hits give low values 1.01 | locus YJL134W, strain LCB3, hits give low values 1.01 | locus YJL154C, strain vps35, hits give low values 1 | locus YJL164C, strain tpk1, hits give low values 1.02 | locus YJL166W, strain qcr8, hits give low values 1.04 | locus YJL168C, strain set2, hits give low values 0.989 | locus YJL187C, strain SWE1 (second series), hits give low values 1.01 | locus YJR043C, strain POL32, hits give low values 1 | locus YJR066W, strain TOR1, hits give low values 0.971
